The source made the active and inactive calls.
Key:
[1] = optical density shifts of acrAB sulA E. coli – strain DRC41, OD650, 48 h, E. coli filamentation inducer project, primary screen (AID 1152); settings: higher = more signal, called active from +8 up or from −8 down;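 further: E. coli MC1000 strain DRC41 lacking acrAB efflux pump and sulA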
[2] = probe aLefty1 binding on compound microarray – biochemical, small-molecule microarray, 635/667 nm fluorescence, primary screen (AID 1153); settings: higher = more signal;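 further: score merges spot fluorescence with signal-to-noise ratio from the scanned slide images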
[3] = plasmodial surface anion channel blockers, osmotic lysis – cell-based, P. falciparum Indochina, OD700, 1 h, primary screen (AID 1154); settings: P. falciparum Indochina infected RBC osmotic lysis, higher = more signal, called active from +8 up or from −8 down
[4] = plasmodial surface anion channel blockers, osmotic lysis – cell-based, P. falciparum Indochina, OD700, 2 h, primary screen (AID 1155);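 further: lysis reports solute entry through the parasite surface anion channel PSAC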; settings: P. falciparum Indochina infected erythrocytes, higher = more signal, called active from +8 up or from −8 down
[5] = changes in parasitized red cell lysis, either direction – P. falciparum Indochina, OD700, 3 h, PSAC antagonist project, primary screen (AID 1156); settings: P. falciparum-infected erythrocytes, osmotic lysis, higher = more signal, called active from +8 up or from −8 down
[6] = plasmodial surface anion channel blockers, osmotic lysis – cell-based, P. falciparum Indochina, OD700, 18 h, primary screen (AID 1157); settings: P. falciparum Indochina infected erythrocytes, osmotic lysis OD700, 18 h; higher = more signal, called active from +8 up or from −8 down
[7] = S6 kinase pathway phospho-S6 level changes – cell-based, A549, cytoblot, luminescence, serum-stimulated, primary screen (AID 1158); settings: 5 h, higher = more signal;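 further: serum-stimulated A549 lung adenocarcinoma cells; signal is phosphorylated S6 detected by cytoblot immunostaining with HRP secondary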
[8] = target: NADPH oxidase 2 (Homo sapiens) (UniProt P04839); assay: compounds shifting NOX2 Amplex Red fluorescence – cell-based, HEK293-NOX2, PMA-stimulated, NOX inhibitor project, primary screen (AID 1159); settings: 45 min, higher = more signal, called active from +8 up or from −8 down; further: test concentration not given here
NADPH oxidase 2 (Homo sapiens), sequence (P04839 whole entry, looked up): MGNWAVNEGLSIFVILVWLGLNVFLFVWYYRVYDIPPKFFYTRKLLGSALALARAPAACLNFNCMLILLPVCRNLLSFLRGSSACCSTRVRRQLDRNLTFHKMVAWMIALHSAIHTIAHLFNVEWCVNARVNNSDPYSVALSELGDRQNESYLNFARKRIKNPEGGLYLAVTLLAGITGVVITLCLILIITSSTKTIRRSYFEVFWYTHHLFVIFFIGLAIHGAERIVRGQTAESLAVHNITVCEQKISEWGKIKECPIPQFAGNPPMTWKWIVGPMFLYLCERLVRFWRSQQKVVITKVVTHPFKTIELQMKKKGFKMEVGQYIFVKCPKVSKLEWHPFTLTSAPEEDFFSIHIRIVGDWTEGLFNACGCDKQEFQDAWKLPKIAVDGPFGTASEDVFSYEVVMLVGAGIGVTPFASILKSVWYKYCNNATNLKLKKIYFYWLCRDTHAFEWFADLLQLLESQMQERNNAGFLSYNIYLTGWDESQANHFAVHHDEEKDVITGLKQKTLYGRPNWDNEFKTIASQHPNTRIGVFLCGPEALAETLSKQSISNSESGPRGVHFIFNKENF

[9] = target: NADPH oxidase 4 (Homo sapiens) (UniProt Q9NPH5); assay: compounds shifting NOX4 Amplex Red fluorescence – cell-based, HEK293-NOX4, tetracycline-induced, NOX inhibitor project, primary screen (AID 1160); settings: HEK293-NOX4, Amplex Red H2O2 fluorescence, 45 min; higher = more signal, called active from +8 up or from −8 down
NADPH oxidase 4 (Homo sapiens), sequence (Q9NPH5 whole entry, looked up): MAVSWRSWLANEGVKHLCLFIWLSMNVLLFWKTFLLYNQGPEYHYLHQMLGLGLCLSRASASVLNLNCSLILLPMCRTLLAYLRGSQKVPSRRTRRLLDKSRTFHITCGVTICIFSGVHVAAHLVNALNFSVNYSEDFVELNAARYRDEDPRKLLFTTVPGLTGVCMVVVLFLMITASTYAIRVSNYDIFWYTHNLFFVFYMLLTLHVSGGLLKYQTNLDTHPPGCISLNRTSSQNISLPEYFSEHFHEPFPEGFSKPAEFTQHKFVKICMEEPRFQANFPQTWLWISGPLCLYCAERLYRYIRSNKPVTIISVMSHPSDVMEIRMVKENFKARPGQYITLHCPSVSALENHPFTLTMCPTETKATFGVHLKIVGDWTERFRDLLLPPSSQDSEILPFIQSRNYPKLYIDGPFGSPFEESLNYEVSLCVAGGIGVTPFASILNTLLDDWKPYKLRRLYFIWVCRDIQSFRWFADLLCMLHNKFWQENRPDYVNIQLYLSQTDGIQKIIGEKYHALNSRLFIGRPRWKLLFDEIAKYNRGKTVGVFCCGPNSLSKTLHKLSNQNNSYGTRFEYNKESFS

[10] = target: NADPH oxidase 5 (Homo sapiens) (UniProt Q96PH1); assay: compounds shifting NOX5 Amplex Red fluorescence – cell-based, HEK293-NOX5, NOX inhibitor project, primary screen (AID 1161); settings: HEK293-NOX5, ionomycin, 45 min, higher = more signal
NADPH oxidase 5 (Homo sapiens), sequence (Q96PH1 whole entry, looked up): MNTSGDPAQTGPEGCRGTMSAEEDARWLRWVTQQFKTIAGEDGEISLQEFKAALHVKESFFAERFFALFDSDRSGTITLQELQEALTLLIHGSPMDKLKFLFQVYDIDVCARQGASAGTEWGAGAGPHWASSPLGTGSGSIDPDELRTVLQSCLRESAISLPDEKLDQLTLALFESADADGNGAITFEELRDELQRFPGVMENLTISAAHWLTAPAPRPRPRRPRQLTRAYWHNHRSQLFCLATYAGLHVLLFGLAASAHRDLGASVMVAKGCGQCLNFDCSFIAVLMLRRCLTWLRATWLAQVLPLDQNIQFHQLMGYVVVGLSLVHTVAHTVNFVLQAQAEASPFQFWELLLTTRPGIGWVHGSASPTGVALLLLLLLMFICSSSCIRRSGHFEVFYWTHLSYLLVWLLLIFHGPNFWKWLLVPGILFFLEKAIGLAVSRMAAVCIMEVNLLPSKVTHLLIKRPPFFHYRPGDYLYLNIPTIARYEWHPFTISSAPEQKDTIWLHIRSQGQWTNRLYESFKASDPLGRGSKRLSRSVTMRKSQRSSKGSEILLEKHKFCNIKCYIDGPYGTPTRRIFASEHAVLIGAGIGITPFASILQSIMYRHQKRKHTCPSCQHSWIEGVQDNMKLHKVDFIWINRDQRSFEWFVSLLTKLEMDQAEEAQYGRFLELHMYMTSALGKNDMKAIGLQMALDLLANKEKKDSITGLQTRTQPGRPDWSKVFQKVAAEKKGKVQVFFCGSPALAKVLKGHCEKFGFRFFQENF

Row | SMILES | z-score [1] | composite z-score [2] | z-score [3] | z-score [4] | z-score [5] | z-score [6] | z-score [7] | z-score [8] | z-score [9] | z-score [10]
1 | COc1ccc([Si](C)(C)[C@H]2[C@H](CC(=O)N3CCC[C@H]3CO)O[C@@]3(C(=O)N(C)c4c(Br)cc(C)cc43)[C@@H]2C)cc1 | -0.437 (inactive) | 1 | 2.11 (inactive) | 0.179 (inactive) | -0.192 (inactive) | 0.62 (inactive) | 0.488 | 0.951 (inactive) | 0.657 (inactive) | 3.04
2 | COc1ccc([Si](C)(C)[C@@H]2[C@@H](CC(=O)N3CCC[C@H]3CO)O[C@]3(C(=O)N(Cc4cccc(N5C(=O)c6cccc7cccc5c67)c4)c4ccccc43)[C@H]2C)cc1 | 1.63 (inactive) | 0.19 | 3.97 (inactive) | -0.263 (inactive) | -0.16 (inactive) | -1.24 (inactive) | 0.851 | 2.72 (inactive) | 1.31 (inactive) | 2.84
3 | COCCCNC(=O)[C@@]1(CCC(=O)OC(C)(C)C)N=C(c2ccc(OCCCO)cc2)O[C@H]1c1ccccc1 | 1.41 (inactive) | 0.0949 | 12.9 (active) | 1.15 (inactive) | 0.384 (inactive) | 0.566 (inactive) | -0.422 | -0.865 (inactive) | 0.388 (inactive) | 0.188
4 | CC1C2C(CCCO)=CC(C3C(=O)N(C)C(=O)C23)N1Cc1cccc(OC(F)(F)F)c1 (stereo not given) | 0.337 (inactive) | -0.0083 | 1.38 (inactive) | 0.938 (inactive) | 1.07 (inactive) | 0.528 (inactive) | 1.04 | 0.733 (inactive) | -0.702 (inactive) | 0.455
5 | CO[C@H]1O[C@H](CO)[C@@H](OC(=O)Nc2cccc(F)c2)[C@H](OC(=O)c2cc3ccccc3[nH]2)[C@H]1OC(=O)c1cc2ccccc2[nH]1 | 0.378 (inactive) | -0.0412 | 0.694 (inactive) | -1.02 (inactive) | -0.0952 (inactive) | -0.908 (inactive) | 2.06 | -2.38 (inactive) | -0.453 (inactive) | -3.81
6 | C=CC[C@]12N=C(c3ccc(OCCCO)cc3)O[C@H]1c1ccccc1N(CCC)C2=O | -0.0423 (inactive) | 1.26 | 32.8 (active) | 33.1 (active) | 2.98 (inactive) | 4.84 (inactive) | 0.204 | -2.03 (inactive) | 0.00147 (inactive) | -1.71
7 | CN(C)CCCCNC(=O)[C@H]1C[C@H]2C(=O)N[C@@H](CCCCN(C)C)C(=O)N2[C@H]1c1ccc(O)cc1 | 2.41 (inactive) | -0.299 | -0.418 (inactive) | -0.546 (inactive) | 0.589 (inactive) | -1.34 (inactive) | 0.859 | 0.109 (inactive) | 0.504 (inactive) | 0.875
8 | CCCCC(=C=CC[C@H](O)c1ccccc1OCCO)CCO | -0.0046 (inactive) | -0.245 | 4.53 (inactive) | 0.626 (inactive) | -0.0542 (inactive) | 0.331 (inactive) | -0.401 | -0.732 (inactive) | -0.145 (inactive) | -1.55
9 | CCCCCCc1nc(-c2ccc(OC)nc2)c(C)c2c1[Si](C(C)C)(C(C)C)OC2 | 0.579 (inactive) | -0.115 | 1.74 (inactive) | -0.0075 (inactive) | 0.974 (inactive) | -0.349 (inactive) | 1.34 | -1.98 (inactive) | -0.117 (inactive) | -2.71
10 | COC(=O)[C@@]1(Cc2ccc(F)cc2)[C@H]2c3cc(C(=O)N4CCCC4)n(Cc4ccc(C(F)(F)F)nc4)c3C[C@H]2CN1C(=O)c1ccccc1 | -0.984 (inactive) | 0.93 | 2.37 (inactive) | 0.229 (inactive) | 2.16 (inactive) | 0.716 (inactive) | -0.186 | 0.0745 (inactive) | 0.488 (inactive) | -2.46
11 | COC(=O)[C@@]1(Cc2ccc(F)cc2)[C@@H]2C(=CC(=O)[C@H]2CC(=O)C(=O)N2CCCC2)CN1C(=O)c1ccccc1 | -1.18 (inactive) | 1.45 | 3.94 (inactive) | -0.607 (inactive) | -2.12 (inactive) | -1.03 (inactive) | 1.84 | -3.72 (inactive) | -5.14 (inactive) | -4.38
12 | O=C1OC[C@@H](c2ccccc2)n2cc(/C=C/c3ccccc3)cc21 | 0.989 (inactive) | -0.0868 | 16.3 (active) | 0.408 (inactive) | 2.6 (inactive) | -1.8 (inactive) | 0.693 | 0.0419 (inactive) | 0.618 (inactive) | -0.408
13 | COC(=O)[C@H](Cc1ccccc1)N1CC(C)(OC)O[C@@H](Cc2ccccc2)[C@H]1/C=C/C1CC1 (stereo not given in full) | 0.286 (inactive) | -0.147 | 1.92 (inactive) | 0.0937 (inactive) | -0.774 (inactive) | 0.281 (inactive) | -0.105 | -4.36 (inactive) | -0.147 (inactive) | -0.141
14 | CCCCN1CC=CC23O[C@@H]4C=CCCOC(=O)C4[C@H]2C(=O)N(CCO)[C@@H]3C1=O (stereo not given in full) | 0.634 (inactive) | -0.239 | 0.506 (inactive) | 0.303 (inactive) | 1.21 (inactive) | 0.211 (inactive) | -0.357 | 1.09 (inactive) | 0.519 (inactive) | 0.432
15 | CC[C@@H](O[Si](C#C[Si](C(C)C)(C(C)C)C(C)C)(C(C)C)C(C)C)c1cn(Cc2cccc(Cl)c2)nn1 | 1.2 (inactive) | 0.106 | -0.0842 (inactive) | 0.523 (inactive) | -0.559 (inactive) | 0.0622 (inactive) | -0.559 | -0.16 (inactive) | -0.839 (inactive) | -1.62
16 | C[C@]12C(=O)N(CCO)[C@@H]3C(=O)N(c4ccc(Cl)cc4)CC=CC31O[C@@H]1/C=C\CCCOC(=O)C12 (stereo not given in full) | -0.295 (inactive) | 0.161 | 0.505 (inactive) | 0.176 (inactive) | 0.228 (inactive) | 0.359 (inactive) | -0.362 | 1.96 (inactive) | -0.22 (inactive) | 2.65
17 | CC(C)(C)OC(=O)CC[C@@]1(C(=O)N2CCOCC2)N=C(c2ccc(OCCCO)cc2)O[C@@H]1c1ccccc1CN=[N+]=[N-] | 0.409 (inactive) | 0.85 | 27 (active) | 14.9 (active) | -0.762 (inactive) | 1.11 (inactive) | -0.449 | 0.825 (inactive) | 2.1 (inactive) | 2.05
18 | C=C[C@H](OC)[C@@H](O)c1ccc(OC)c(O)c1 | 0.169 (inactive) | -0.169 | -0.258 (inactive) | 0.352 (inactive) | -0.658 (inactive) | 0.207 (inactive) | -0.425 | -2.15 (inactive) | -0.986 (inactive) | -0.556
19 | C[N+](C)(C)CCCC[C@@H]1NC(=O)[C@H]2C[C@@H](C(=O)O)[C@@H](c3ccc(O)cc3)N2C1=O | 1.03 (inactive) | 0.0437 | 3.34 (inactive) | 1.17 (inactive) | -2.47 (inactive) | 0.302 (inactive) | 1.2 | -1.77 (inactive) | -1.23 (inactive) | -0.411
20 | COc1cc2c(cc1O)C(C)N(Cc1sc3ccccc3c1Cl)CC2 (stereo not given) | 0.268 (inactive) | -0.145 | 4.05 (inactive) | 2.4 (inactive) | 0.334 (inactive) | 1.85 (inactive) | -0.43 | -3.7 (inactive) | -2.3 (inactive) | -3.2
21 | O=C1NC(=O)C2C1C=CC(C(O)C(O)CO)N2Nc1ccccn1 (stereo not given) | -0.0393 (inactive) | 0.586 | 0.0087 (inactive) | 0.0339 (inactive) | -0.489 (inactive) | -0.145 (inactive) | 1.14 | -0.193 (inactive) | -0.921 (inactive) | -0.339
22 | NCCCCCCNC(=O)[C@@H]1C[C@@H]2C(=O)NCC(=O)N2[C@@H]1c1cccc(OCCO)c1 | 0.884 (inactive) | 0.0892 | 1.68 (inactive) | 0.774 (inactive) | -0.523 (inactive) | 0.0308 (inactive) | 1.51 | 1.29 (inactive) | 0.934 (inactive) | 1.65
